Hits are enriched below; roughly 3.7% of the tested compounds scored in any of these assays.
Wnt act: Wnt/beta-catenin pathway activation | AID 743398 | activation, % at 9.35 µM | actives 1.2% (n = 300,000) | Wnt/beta-catenin reporter cell assay, activator, plate reader; in the data active = activation above about 30%, passing the limit was not always enough; inconclusive = no clear call, values can overlap the other calls;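 note: 0% = neutral control wells and 100% = positive control wells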
MITF TRPM1 HTS: activators of MITF-driven TRPM1 promoter activity in SK-MEL-5 cells | activation, % at 12.5 µM | SK-MEL-5 TRPM1-promoter luciferase, 24 h; % of positive control, neutral wells = 0 | actives 0.75% (n = 300,000);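 active = mean activation of at least 80% with every replicate also reaching 80%; inconclusive = mean reaches 80% but some replicate falls short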;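 note: 0% = neutral control wells and 100% = parthenolide positive control wells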
esBAF inh: SWI/SNF esBAF complex inhibition. mouse ES cells, Bmi1-luciferase knock-in reporter, 24 h; 100% = twice the neutral-well signal. reporter increase, % at 12.5 µM. actives 2% (n = 350,000). AID 602393; in the data active = activation above about 40%; inconclusive = no clear call, values can overlap the other calls;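 note: 0% = median of the plate's neutral control wells and 100% = double that signal; a rise in the Bmi1 reporter signal indicates esBAF inhibition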
MLL AF4-AF9 inh: MLL-AF4/AF9 protein interaction inhibition; AlphaScreen, biotin-AF4 peptide binding to FLAG-AF9; actives 0.47% (n = 350,000); inhibition, % at 10 µM;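 active = every replicate reaching a set inhibition limit, whatever the replicate mean, cut at about 25% in these data; inconclusive = mean inhibition reaches that limit but some replicates miss it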;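 note: 0% = plate neutral control median and 100% = total signal loss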
Target sequence (P42568 whole entry, looked up): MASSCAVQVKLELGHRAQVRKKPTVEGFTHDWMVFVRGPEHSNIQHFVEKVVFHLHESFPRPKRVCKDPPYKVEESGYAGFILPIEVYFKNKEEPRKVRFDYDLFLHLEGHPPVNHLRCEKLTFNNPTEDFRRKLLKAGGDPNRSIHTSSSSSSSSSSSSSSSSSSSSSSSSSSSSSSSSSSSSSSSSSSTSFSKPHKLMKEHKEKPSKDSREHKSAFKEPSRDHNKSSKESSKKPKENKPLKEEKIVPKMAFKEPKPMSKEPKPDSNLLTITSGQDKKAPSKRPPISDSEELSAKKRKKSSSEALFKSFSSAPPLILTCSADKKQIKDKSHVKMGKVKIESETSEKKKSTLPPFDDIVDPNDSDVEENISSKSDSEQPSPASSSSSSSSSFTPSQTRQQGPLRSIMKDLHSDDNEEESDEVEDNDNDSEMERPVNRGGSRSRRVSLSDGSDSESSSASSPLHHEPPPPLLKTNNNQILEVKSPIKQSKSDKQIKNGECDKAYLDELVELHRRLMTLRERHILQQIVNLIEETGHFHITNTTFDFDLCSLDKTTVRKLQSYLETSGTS
rRNA inh HTS: inhibitors of bacterial rRNA selective over humanized ribosomes. E. coli WT GFP vs humanized-ribosome RFP mutants, fluorescence, 24 h; active compounds read low; DMSO median 0, no signal -100. GFP signal change (wild-type ribosome), % (concentration not given with the values). actives 1.6% (n = 350,000). AID 720706;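 active = significant combined selectivity score with lowered wild-type GFP, culture density cut under 30%, mutant RFP and density less affected; inactive = any of these conditions unmet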
* hit, by the source's call; ? = inconclusive; nt = no result shown.

SMILES	Wnt act	MITF TRPM1 HTS	esBAF inh	MLL AF4-AF9 inh	rRNA inh HTS
O=C(N/N=C/c1cc([N+](=O)[O-])ccc1N1CCCCCC1)c1ccccn1	12	28	nt	12	nt
Cc1ccccc1OCC(=O)OCC(=O)NCC1CCCCC1	-3	8	-3	-4	0
S=C(NCCc1ccccn1)Nc1ccc(Cl)c(Cl)c1	-1	16	nt	nt	nt
Cc1cccc2sc(NC(=O)C3CCCO3)nc12 (stereo not drawn)	nt	75	74*	nt	-14
Cc1cc(NC(=O)CSc2nnc(-c3cccc(Cl)c3)o2)no1	1	8	15	-1	-8
O=C(Nc1ccc2ccccc2c1)c1ccccc1Cl	44*	nt	-5	-3	-1
Cc1[nH]nc2c1C(c1ccc(F)cc1)N(c1ccccc1)C2=O (stereo not drawn)	-1	nt	nt	nt	1
C#CCOCCOCCOCCNc1nc(N2CCN(C(=O)[C@H](CCCCN)n3cc(CN)nn3)CC2)nc(N2CCN(C(=O)[C@H](CCCCN)n3cc(CN)nn3)CC2)n1	1	2	-8	57*	25
CCCC(=O)Nc1ccc(-c2nc3ncccc3o2)cc1	37*	nt	37	0	12
C=CCn1c(C(C)NC(=O)C(C)(C)C)nc2ccccc21 (stereo not drawn)	nt	-1	-6	nt	0
CCOc1ccc2nc(NC(=O)CS(=O)(=O)c3ccc(C)cc3)sc2c1	7	22	2	nt	-26*
Cc1c(-c2ccccc2)nc2ccccc2c1C(=O)NCc1cccs1	4	-7	nt	nt	nt
CC1CC(=O)N(c2ccc(NCc3ccccc3Cl)c([N+](=O)[O-])c2)C1=O (stereo not drawn)	-2	-10	nt	nt	nt
O=C(Nc1ccc(F)cc1)c1ccc2c(=O)n3c(nc2c1)CCCCC3	17	68	57*	-1	-12
Cc1ccc(Cl)cc1N1CCN(C(=O)Cc2c(C(=O)O)[nH]c3ccccc23)CC1	-3	-14	-5	-4	-30*
O=C(NCC[C@@H]1CC[C@H](NC(=O)C2CC2)[C@H](CO)O1)Nc1ccc(Cl)cc1	nt	nt	9	5	-23
Cc1ccc(SCc2cn3cccnc3n2)cc1	nt	62	46*	nt	nt
CSc1ccc(CNc2ccc(Cl)cc2)cc1	-1	101*	38	1	-9
Cn1c2ccccc2c2ncn(CCC3=CCCCC3)c(=O)c21	nt	nt	74*	nt	-1
Cc1cc2ncc(-c3ccc(Cl)cc3)cn2n1	17	91*	?	-1	22
CO[C@@H]1CN(C)C(=O)c2cc(NC(=O)Nc3cc(F)ccc3F)ccc2OC[C@H](C)N(C)C[C@H]1C	nt	nt	1	2	-11
CCSC(=Nc1ccccc1)N1CCOCC1	1	nt	nt	-1	19
O=C(NC(=S)Nc1ccccc1)c1ccc(Br)o1	50*	53	45*	-4	4
Cc1ccc(NC(=O)NC2CCCCC2)cc1Cl	nt	?	85*	nt	nt
O=C1c2ccccc2C(c2nnnn2Cc2ccccc2)N1CCc1ccccc1F (stereo not drawn)	21	nt	nt	-11	-21*
SMILES	Wnt act	MITF TRPM1 HTS	esBAF inh	MLL AF4-AF9 inh	rRNA inh HTS
CCCCc1nnc(NC(=O)c2oc3ccc(OC)cc3c2C)s1	8	55	28	8	5
O=C1C(Nc2ccc(O)cc2)=C/C(=N/S(=O)(=O)c2cccs2)c2ccccc21	-26	-108	nt	63*	-38
Cc1ccc(NC(=O)CSCC(=O)N(C)CCOc2ccc(Cl)cc2)cc1	0	-8	1	3	-4
O=C(Cc1cccs1)NCc1ccc(Cl)cc1Cl	27	nt	66*	5	-12
O=C(O)[C@H](Cc1ccccc1)N1C(=O)c2c(Cl)c(Cl)c(Cl)c(Cl)c2C1=O	-1	nt	4	-5	-39*
O=C(NC1CCCCC1)c1cc(-c2ccccc2O)on1	22	124*	83*	-2	13
O=C(Nc1ccc(N2CCOCC2)cc1N1CCOCC1)c1ccccc1	-1	4	-7	0	nt
CCn1c(SCc2ccc(OC)c(F)c2)nc2ccccc2c1=O	4	5	-4	-1	-7
Oc1ccc(C(=S)N2CCN(Cc3ccccc3)CC2)cc1	1	3	-4	2	-7
Cc1ccc(-c2csc3ncnc(OCC(=O)NC(=O)NCc4ccco4)c23)cc1	-5	0	-9	9	-29*
Cc1cc(OCc2cc(C(=O)N(C)CC3CCOCC3)no2)cc(C)c1Cl	-4	47	50*	0	-12
CN(C)c1cc[n+](Cc2c(Cl)cccc2Cl)cc1	0	nt	-32	nt	nt
O=[N+]([O-])c1cccc(-c2cnc3ccccc3n2)c1	0	41	52*	1	7
CN(C)CCN(C(=O)c1ccc2ccccc2c1)c1nc2cc3c(cc2s1)OCCO3	12	61	7	50*	-7
O=C(N/N=C/c1ccncc1)C1CC1(c1ccccc1)c1ccccc1 (stereo not drawn)	-1	nt	nt	6	-22*
CC(=O)c1cc2c(cc1NC(=O)c1ccc(Cl)cc1)OCCO2	-2	nt	-1	2	-1
CCCNC(=O)N1CC2(CN(CC3CC3)C2)c2c(n(C)c3cc(OC)ccc23)[C@@H]1CO	nt	nt	nt	12	1
O=C(CC(=O)N/N=C\c1ccccc1[N+](=O)[O-])NCCc1ccccc1	0	-6	0	-1	16
Cc1ccccc1/C(N)=N/OC(=O)c1ccc(F)cc1	8	28	48*	1	8
COC(=O)c1ccc(CN2C(=O)NC3(CCC(C)CC3)C2=O)o1 (stereo not drawn)	-1	nt	2	nt	nt
CCSc1nsc(NC(=O)Nc2ccccc2F)n1	7	14	36	3	-17
CCOC(=O)c1cc2c(c(CCO)n1)[C@H](CCO)N(S(=O)C(C)(C)C)C2 (stereo partly drawn)	-1	-1	-10	-2	3
CCCCSc1nc(N)c(C#N)c(-c2cccs2)c1C#N	-1	2	-4	5	-31*
COc1cccc(N2CCN(C(=O)CCc3nnc4ccc(N5CCCC5)nn34)CC2)c1	-2	-7	5	-12	-2
Clc1ccc(-c2nnc(-c3ccccc3)c(-c3ccccc3)n2)cc1	4	nt	-4	17	11
O=C(CCn1cccn1)N1CCCC(N2CCN(c3cccc(C(F)(F)F)c3)CC2)C1 (stereo not drawn)	32*	-13	-8	2	1
COc1ccc(C(=O)Nc2ccc3c(c2)OC[C@H](C)N(C)C[C@@H](C)[C@@H](OC)CN(C)C3=O)cc1	nt	nt	3	1	-3
